Source: PubChem
An excerpt weighted towards active compounds, which were near 4.1% of everything screened.
HIV Env fusion – HIV envelope-mediated fusion inhibition. HeLa-JRFL Env/CEM21 cell fusion, luciferase. inhibition, % at 12.3 µM. 360,000 compounds, 1.1% hits;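 active = mean replicate inhibition score of at least 50 and every replicate individually at or above 50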
PglD inh – inhibitors of Campylobacter jejuni PglD acetyltransferase; purified PglD enzyme, DTNB colorimetric CoA detection; inhibition, % at 12.5 µM; 360,000 compounds, 0.098% hits; in the data active = inhibition above about 16%, passing the limit was not always enough
CASP6 VEID inh – inhibitors of human caspase-6 | AID 686996 | purified caspase-6, Z-VEID-R110 cleavage fluorescence | P55212 | inhibition, % at 12.5 µM | 350,000 compounds, 0.53% hits;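 active = mean inhibition across replicates at least about 35%, with every replicate also reaching that limit, limit read from the data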
ALR H2O2 inh – blocks human ALR sulfhydryl oxidase activity. P55789. AID 485317. inhibition, % (test concentration not listed). purified ALR, DTT oxidation, H2O2 HRP-luminol luminescence. 290,000 compounds, 3.8% hits;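 active = mean replicate inhibition above about 79%, with every replicate also reaching it, limit read from the data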
CFTR F508del cor – correctors of CFTR F508del function in bronchial epithelial cells | CFBE cells, YFP halide quenching; stimulated with forskolin plus potentiator P3; % fluorescence drop versus neutral controls | activity (quench increase), % at 7.58 µM | 350,000 compounds, 0.36% hits;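 active = mean added fluorescence quench of at least 8% versus neutral control, with both replicates also reaching 8%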;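 also: cells transiently co-express mutant CFTR-F508del with the halide-sensitive YFP; corrector assay measuring rescue of mutant channel to the surface after 24 h compound exposure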
NSD2 inh – inhibitors of human histone methyltransferase NSD2. O96028. NSD2 peptide methylation, AlphaScreen, 120 min. 310,000 compounds, 0.54% hits. inhibition, % at 12.5 µM; in the data active = inhibition above about 50%
Target sequence (O96028 whole entry, looked up): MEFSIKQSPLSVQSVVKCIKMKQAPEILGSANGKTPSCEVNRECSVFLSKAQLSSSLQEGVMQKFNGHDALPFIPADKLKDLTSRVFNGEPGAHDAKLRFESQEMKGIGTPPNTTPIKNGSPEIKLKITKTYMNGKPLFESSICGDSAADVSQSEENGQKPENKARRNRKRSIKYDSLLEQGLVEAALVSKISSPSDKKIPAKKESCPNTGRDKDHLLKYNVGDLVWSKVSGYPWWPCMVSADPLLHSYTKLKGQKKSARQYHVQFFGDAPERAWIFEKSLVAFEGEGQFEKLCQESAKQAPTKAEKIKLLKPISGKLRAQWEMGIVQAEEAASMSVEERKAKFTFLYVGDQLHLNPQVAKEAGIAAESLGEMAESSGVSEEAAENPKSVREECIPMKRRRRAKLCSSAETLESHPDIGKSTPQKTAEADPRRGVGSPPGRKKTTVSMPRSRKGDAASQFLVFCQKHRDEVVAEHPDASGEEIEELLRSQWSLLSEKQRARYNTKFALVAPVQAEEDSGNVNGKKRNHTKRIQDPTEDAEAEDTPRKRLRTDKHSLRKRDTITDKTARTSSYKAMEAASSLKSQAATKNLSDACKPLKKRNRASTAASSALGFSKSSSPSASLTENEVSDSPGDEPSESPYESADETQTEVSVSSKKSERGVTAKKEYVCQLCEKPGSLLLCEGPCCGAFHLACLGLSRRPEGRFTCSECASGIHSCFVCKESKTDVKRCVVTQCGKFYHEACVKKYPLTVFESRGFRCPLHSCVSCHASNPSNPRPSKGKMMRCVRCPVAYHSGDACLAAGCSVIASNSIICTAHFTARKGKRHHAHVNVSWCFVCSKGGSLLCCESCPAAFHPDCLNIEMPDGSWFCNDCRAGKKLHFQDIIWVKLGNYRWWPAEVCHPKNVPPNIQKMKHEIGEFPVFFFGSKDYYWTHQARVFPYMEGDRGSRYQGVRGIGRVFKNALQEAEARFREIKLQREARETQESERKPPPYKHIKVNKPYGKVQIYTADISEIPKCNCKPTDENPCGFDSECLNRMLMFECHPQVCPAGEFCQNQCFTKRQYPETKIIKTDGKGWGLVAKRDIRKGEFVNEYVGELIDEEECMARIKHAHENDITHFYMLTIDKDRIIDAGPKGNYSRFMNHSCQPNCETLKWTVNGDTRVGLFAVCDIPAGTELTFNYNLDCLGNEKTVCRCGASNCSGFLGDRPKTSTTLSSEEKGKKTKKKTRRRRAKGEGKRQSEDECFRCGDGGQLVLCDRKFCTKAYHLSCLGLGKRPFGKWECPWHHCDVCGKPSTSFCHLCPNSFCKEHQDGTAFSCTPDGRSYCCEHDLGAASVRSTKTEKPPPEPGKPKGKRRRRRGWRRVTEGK
A number is an active result; i = inactive; ? = inconclusive; nt = not tested or not shown; ! = a repeat was not active.

SMILES | HIV Env fusion | PglD inh | CASP6 VEID inh | ALR H2O2 inh | CFTR F508del cor | NSD2 inh
CNC[C@@H]1Oc2ccc(NC(=O)CCN3CCOCC3)cc2C(=O)N([C@H](C)CO)C[C@H]1C | i | nt | nt | nt | i | nt
CSc1ccccc1NC(=O)COC(=O)CCC(=O)c1ccc(F)cc1 | i | nt | i | i | 8.1 | i
CCC(=O)N1[C@@H]2c3ccc(/C=C/c4ccccc4)c(=O)n3C[C@@H]2[C@@H](CO)[C@@H]1C(=O)OC | nt | i | i | nt | i | nt
CCCCCCn1c(N2CCN(c3ccccc3)CC2)nc2c1c(=O)n(C)c(=O)n2C | i | i | nt | i | nt | i
CN1CCN(C(=O)c2ccc(CN(c3ccccc3)S(=O)(=O)c3ccccc3)cc2)CC1 | i | i | i | i | 12 | i
Cc1cc2c3c(c1C)C1(C(=O)N3C(C)(C)CC2C)C(C#N)=C(N)Oc2cc(O)ccc21 (configuration not stated) | 62 | i | nt | nt | nt | i
CC(C)NC(=O)N(C)C[C@@H]1Oc2cc(C#C[C@H](C)O)ccc2S(=O)(=O)N([C@@H](C)CO)C[C@@H]1C | nt | i | i | nt | i | nt
CCOc1ccc(/C=N/NC(=O)C2(O)c3ccccc3-c3ccccc32)cc1 | i | i | i | i | i | i
Cc1c(N=C/C=C2/N(C)c3ccccc3C2(C)C)c(=O)n(-c2ccccc2)n1C | i | i | i | 99.1 | i | i
c1ccc(CSC2=NCCCN2)cc1 | i | nt | nt | i | nt | i
CC(C)n1c(-c2ccco2)csc1=Nc1cccnc1 | i | i | nt | 92.4 | nt | i
Cn1c(SCC(=O)Nc2ccc(Br)cc2)nc(O)cc1=O | i | i | i | 99 | i | i
C[C@@H]1CCCCO[C@H](CN(C)C(=O)Nc2ccc(F)cc2)[C@H](C)CN([C@@H](C)CO)C(=O)c2cc(NC(=O)Cc3ccccc3)ccc2O1 | i | i | i | nt | i | nt
CCc1nnc(NC(=O)CSc2ncnc3c2oc2ccccc23)s1 | i | i | i | i | i | nt
O=C(Nc1ccccc1F)N1C[C@@H]2[C@H](c3ccccc31)[C@@H](CO)N2C(=O)c1ccccn1 | nt | i | i | nt | i | nt
C(=C\c1nc2ccccc2[nH]1)/c1ccccc1 | i | i | nt | 97.6 | nt | i
Cc1nnc(SCC(=O)Nc2sc3c(c2C#N)CCCC3)[nH]c1=O | nt | i | nt | 97.8 | nt | i
O=C(NC(=C(Cl)Cl)S(=O)(=O)c1ccc(Cl)cc1)c1ccccc1 | i | i | 39 | i | i | i
O=C(NC1CCC1)[C@H]1[C@H](CO)[C@H]2Cn3c(cccc3=O)[C@@H]1N2CC1CCCC1 | nt | nt | i | nt | i | nt
CC(C)(C)n1nnnc1C(c1cccs1)N(Cc1cccnc1)Cc1ccco1 (configuration not stated) | 52.7 | i | nt | nt | nt | i
CO[C@@H]1CN(C)C(=O)c2ccc(NC(=O)C3CCCCC3)cc2OC[C@@H](C)N(C)C[C@@H]1C | nt | i | i | nt | i | nt
Cc1ccc(-c2nc(CS(=O)CC(=O)NCc3ccc(F)cc3)c(C)o2)cc1 (configuration not stated) | i | i | i | 99 | i | i
COc1ccc(-c2cn3c4c(sc3n2)CCCC4)cc1 | i | i | nt | 96 | nt | i
CCC(C)c1c(O)nc(SCC(=O)Nc2ccccc2)[nH]c1=O (configuration not stated) | i | i | nt | 99 | nt | i
O=c1[nH]c2ccc(NCc3ccccc3OCc3ccc(Cl)cc3)cc2[nH]1 | i | i | i | i | i | i
SMILES | HIV Env fusion | PglD inh | CASP6 VEID inh | ALR H2O2 inh | CFTR F508del cor | NSD2 inh
O=C(O)c1cc(-c2ccc(/C=C3/SC(=S)N(Cc4ccccc4)C3=O)o2)ccc1Cl | i | i | 51.1 | nt | i | i
CCCSc1nnc(NC(=O)CSc2nc3[nH]c(=O)cc(O)c3s2)s1 | i | nt | i | i | i | i
CCN(CC)c1ccc2nc3ccccc3[n+](CC)c2c1 | nt | i | nt | i | nt | i
O=C(C[C@@H]1CC[C@@H](NC(=O)c2ccccn2)[C@@H](CO)O1)NCc1cc(F)cc(F)c1 | i | i | i | nt | i | nt
C=CCOc1ccc(CNc2ccc3[nH]c(=O)[nH]c3c2)cc1OCC | i | nt | i | 98 | i | i
O=C(CN1CCCc2ccccc21)NCc1ccc2c(c1)OCO2 | i | i | nt | i | nt | i
CN(Cc1c(C(=O)N/N=C/c2ccc(O)cc2)nnn1-c1nonc1N)c1ccccc1 | i | i | i | 100 | i | i
CSc1sc(-c2ccnc(SCC(=O)C(C)(C)C)n2)c2c1C(=O)CC(C)(C)C2 | 65 | nt | i | nt | i | i
CC(=O)c1ccc(NC(=O)CSc2nnc(-c3ccncc3)o2)cc1 | i | i | i | ? | i | i
COc1cccc(NC(=O)N(C)C[C@H]2OCc3ccccc3-c3c(n(C)c4ccccc34)C(=O)N([C@H](C)CO)C[C@H]2C)c1 | i | nt | i | nt | 8.4! | nt
COc1ccc(S(=O)(=O)N(C)C[C@H]2Oc3ccc(NS(=O)(=O)c4ccc(Cl)cc4)cc3CC(=O)N([C@@H](C)CO)C[C@H]2C)cc1 | i | i | nt | nt | i | nt
Nc1cc(=O)[nH]c(SCc2csc(-c3ccccc3)n2)n1 | i | nt | i | 99 | nt | i
O=c1[nH]n(Cc2ccccc2)c2ccccc12 | i | i | i | 99 | i | i
COc1cc(/C=N/NC(=O)c2nnn(-c3nonc3N)c2-c2cccs2)ccc1O | i | i | i | 89 | i | i
CC1CCN(C(=O)c2cccc(S(=O)(=O)N3CCN(c4ccccc4)CC3)c2)CC1 | i | nt | i | nt | i | i
COc1cccc2c(SCC(=O)N/N=C/c3ccccc3)cc(C)nc12 | i | i | i | 99 | nt | i
CCOC(=O)CSc1cc(C)c(C#N)c2nc3ccccc3n12 | i | nt | i | 98.7 | i | i
Cc1nnc2sc(SCC(=O)Nc3cccc(Cl)c3)nn2c1=O | i | i | i | 98 | i | i
Cc1cc(C)c(S(=O)(=O)Nc2ccccc2)c(C)c1 | i | i | i | nt | i | i
Cc1ccc(S(=O)(=O)Nc2ccc3c(c2)C(=O)N([C@H](C)CO)C[C@@H](C)[C@H](CN(C)S(=O)(=O)c2cn(C)cn2)OCCCC[C@@H](C)O3)cc1 | i | i | i | nt | i | nt
CC(/C=C/c1ccc(O)cc1)=NNc1ccccc1 | i | i | i | nt | 18 | i
CCCC#Cc1cnc2c(c1)C(=O)N([C@@H](C)CO)C[C@@H](C)[C@H](CN(C)C(=O)c1cccnc1)O2 | i | i | i | nt | i | nt
N#CC(C#N)=C1C=C2C=C(N3CCCCCC3)CCC2CC1 (configuration not stated) | i | nt | i | nt | 67 | i
C[C@@H]1CN([C@H](C)CO)C(=O)c2cc(NC(=O)NC3CCCCC3)ccc2O[C@@H]1CN(C)C(=O)Nc1ccccc1 | i | i | i | nt | i | nt
COc1ccc(-c2nc3cc(C)ccn3c2NCc2ccc3c(c2)OCO3)cc1 | i | nt | i | i | nt | i
Cc1c(OCC(=O)NC(Cc2ccc(Cl)cc2)C(=O)O)ccc2c1oc(=O)c1ccccc12 (configuration not stated) | nt | i | i | 88 | i | nt
CCCNC(=O)N1[C@@H](CO)[C@@H](c2ccccc2)[C@@H]1CNC(=O)c1cccc(F)c1 | nt | i | i | nt | i | nt
